PubChem BioAssay (EPA / NIEHS)
Several values for one entry are separate records, joined by “and”; a condition that tells them apart may be missing. Identical values can stand only once. Results filed as inconclusive are left out. Activity calls are given as the source filed them. How the source made its calls, unless noted: active means hit-call score of the fitted dose curve at least 0.9, where 1 is the maximum; inactive means score below 0.9.

Tests used:
[1] = biological target: Nuclear respiratory factor 1 (Homo sapiens) (UniProt Q16656); assay: ATG_NRF1_CIS: Attagene CIS-FACTORIAL HepG2 Assay for human Nuclear Respiratory Factor 1 (NRF1) Orphan Gene (AID 2282987); settings: HepG2 NRF1 cis-element reporter, Attagene multiplex; actives raise or lower the signal
Summary of the method: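 Endogenous NRF1-driven reporter transcription measured in transiently transfected human HepG2 liver cells. Readout: reporter mRNA by RT-PCR and capillary electrophoresis with fluorescence detection, 24 h post-dosing. Gain or loss of signal fitted relative to DMSO baseline.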

[2] = ATG_NFI_CIS: Attagene CIS-FACTORIAL HepG2 Assay for human Nuclear Factor I (NFI) (AID 2282989); settings: HepG2 cis-regulatory reporter, NFI response element transcription; actives raise or lower the signal
Summary of the method: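 Reporter transcription driven by endogenous transcription factors in HepG2 cells; 24 h treatment. Quantitation by labelled RT-PCR fragments on capillary electrophoresis, gain- or loss-of-signal relative to DMSO.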

[3] = biological target: Myc proto-oncogene protein (Homo sapiens) (UniProt P01106); assay: ATG_Myc_CIS: Attagene CIS-FACTORIAL HepG2 Assay for human Myelocytomatosis (Myc) Proto-Oncogene Transcription Factor (AID 2282990); settings: HepG2, Attagene cis-reporter transcription factor activity; actives raise or lower the signal
Summary of the method: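 Fluorescence intensity of reporter-specific cDNA fragments, separated by capillary electrophoresis, gives the signal. Transfected HepG2 cells carrying cis-promoter reporter constructs are incubated with compound for 24 h; DMSO serves as baseline.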

[4] = ATG_NF_kB_CIS: Attagene CIS-FACTORIAL HepG2 Assay for human Nuclear Factor Kappa B (NF-kB) (AID 2282991); settings: HepG2 Attagene cis-factorial NF-kB reporter mRNA; actives raise or lower the signal
Summary of the method: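 Read-out: reporter transcript levels quantified by RT-PCR plus capillary electrophoresis of 6-FAM-labelled, HpaI-cut fragments. Transfected HepG2 cells, 24 h compound exposure, endogenous NF-kB-driven cis element; gain or loss scored versus DMSO.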

[5] = ATG_NRF2_ARE_CIS: Attagene CIS-FACTORIAL HepG2 Assay for human Nuclear Factor Erythroid 2 Related Factor 2 (NFR2) response to Antioxidant Response Elements (ARE) (AID 2282992); settings: HepG2 Attagene ARE/NRF2 reporter, transcription factor activity; actives raise or lower the signal
Summary of the method: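 Multiplexed reporter mRNA profiling in HepG2 after a 24 h chemical exposure. Curves fitted in both directions relative to DMSO negative control.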

[6] = ATG_Oct_MLP_CIS: Attagene CIS-FACTORIAL HepG2 Assay for human Octamer-Binding Transcription Factor (Oct) (AID 2282993); settings: HepG2 Attagene cis-factorial Oct reporter, mRNA; actives raise or lower the signal
Summary of the method: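 Transfected HepG2 cells, 24 h treatment. Reporter mRNA quantified by RT-PCR–capillary electrophoresis; bidirectional fitting against DMSO.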

[7] = BSK_3C_uPAR: BioMAP Diversity Plus: 3C Assay for Urokinase-type plasminogen activator receptor (uPAR) Biomarker Activity (AID 2282998); settings: BioMAP 3C HUVEC, uPAR biomarker ELISA; actives raise or lower the signal
Summary of the method: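 Readout: ELISA for surface uPAR. System: human umbilical vein endothelial primary cells, 24 h after chemical exposure. Analysis: bidirectional fit, DMSO baseline.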

[8] = BSK_4H_Eotaxin3: BioMAP Diversity Plus: 4H Assay for Eotaxin 3 Biomarker Activity (AID 2283000); settings: primary human endothelial cells (HUVEC); actives raise or lower the signal
Summary of the method: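 Human umbilical vein endothelial cells (BSK_4H system) dosed with test chemical; Eotaxin-3 (CCL26) measured by ELISA 24 h after dosing. Bidirectional curve fitting relative to DMSO negative control as baseline.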

[9] = biological target: human Peroxisome Proliferator-activated Receptor alpha (PPARa), PPARA (gene 5465) (UniProt Q07869); assay: ATG_PPARa_TRANS: Attagene TRANS-FACTORIAL HepG2 Assay for human Peroxisome Proliferator-activated Receptor alpha (PPARa) (AID 2283001; active means hit-call score of the fitted dose curve at least 0.9, where 1 is the maximum)
Summary of the method: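 Measures transcriptional activity of an exogenous chimeric PPARa-Gal4 protein in transiently transfected HepG2 cells after 24 h dosing. Reporter mRNA quantified via RT-PCR and capillary electrophoresis; DMSO served as negative control.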

[10] = read-out: Intercellular Adhesion Molecule 1 (ICAM1), ICAM1 (gene 3383); assay: BSK_3C_ICAM1: BioMAP Diversity Plus: 3C Assay for Intercellular Adhesion Molecule 1 (ICAM1) Biomarker Activity (AID 2283003); settings: primary human endothelial cells (HUVEC); actives raise or lower the signal
Summary of the method: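 Primary human umbilical vein endothelial cells in the BioMAP 3C system were exposed to chemicals for 24 h, then ICAM-1 was quantified by ELISA. Activity was fitted bidirectionally against the DMSO negative control baseline.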

[11] = BSK_3C_Proliferation: Cell Proliferation Assessment in the BioMAP Diversity Plus: 3C Assay (AID 2283006); settings: primary human endothelial cells (HUVEC);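 on AC50: potency may reflect either rise or fall in cell number versus DMSO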
Summary of the method: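 Human umbilical vein endothelial cells were grown sub-confluent and exposed to chemical for 48 h, then fixed with 10% TCA and stained with 0.1% sulforhodamine B; absorbance at 560 nm gave relative cell number, fitted bidirectionally against DMSO baseline.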

[12] = biological target: Peroxisome proliferator-activated receptor gamma (Homo sapiens) (UniProt P37231); assay: ATG_PPARg_TRANS: Attagene TRANS-FACTORIAL HepG2 Assay for human Peroxisome Proliferator-activated Receptor-gamma (PPARg) (AID 2283007; active means hit-call score of the fitted dose curve at least 0.9, where 1 is the maximum)
Summary of the method: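 Read-out: reporter mRNA induction, detected by fluorescence after RT-PCR and capillary electrophoresis. Transiently transfected human HepG2 liver cells carrying a chimeric NR-Gal4 construct were dosed for 24 h; activity was fitted upward relative to DMSO.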

[13] = biological target: Nuclear receptor subfamily 1 group I member 2 (Homo sapiens) (UniProt O75469); assay: ATG_PXR_TRANS: Attagene TRANS-FACTORIAL HepG2 Assay for human Pregnane X Receptor (PXR) (AID 2283008; active means hit-call score of the fitted dose curve at least 0.9, where 1 is the maximum)
Summary of the method: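 Measures mRNA induction of a GAL4-UAS-driven reporter in human HepG2 cells transiently expressing PXR fused to Gal4, following 24 h treatment. DMSO served as negative control and baseline.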

[14] = biological target: human Retinoic Acid Receptor gamma (RARg), RARG (gene 5916) (UniProt P13631); assay: ATG_RARg_TRANS: Attagene TRANS-FACTORIAL HepG2 Assay for human Retinoic Acid Receptor gamma (RARg) (AID 2283009; active means hit-call score of the fitted dose curve at least 0.9, where 1 is the maximum)
Summary of the method: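 HepG2 cells transiently transfected with multiplexed reporter units expressing chimeric RARg-GAL4 and GAL4-UAS-driven reporters; 24 h compound exposure. Reporter mRNA quantified by RT-PCR with fluorescent labelling and capillary electrophoresis; gain-of-signal fitted relative to DMSO baseline.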

[15] = BSK_3C_TissueFactor: BioMAP Diversity Plus: 3C Assay for Tissue Factor Biomarker Activity (AID 2282997); settings: BioMAP 3C HUVEC, tissue factor biomarker readout; actives raise or lower the signal
Summary of the method: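 Dosing of human umbilical vein endothelial cells preceded a 24 h incubation. Tissue Factor was then read by ELISA, with increases and decreases both scored relative to DMSO controls.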

[16] = BSK_3C_VCAM1: BioMAP Diversity Plus: 3C Assay for Vascular cell adhesion molecule 1 (VCAM1) Biomarker Activity (AID 2282999); settings: BioMAP 3C HUVEC, VCAM1 ELISA, cytokine-stimulated; actives raise or lower the signal
Summary of the method: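 Human umbilical vein endothelial cells (3C system), biomarker read by ELISA 24 h after dosing; bidirectional fit against DMSO baseline. Cytotoxicity tracked by SRB total-protein staining in parallel cultures at biomarker time.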

[17] = biological target: human Peroxisome Proliferator-activated Receptor delta (PPARd), PPARD (gene 5467) (UniProt Q03181); assay: ATG_PPARd_TRANS: Attagene TRANS-FACTORIAL HepG2 Assay for human Peroxisome Proliferator-activated Receptor delta (PPARd) (AID 2283002; active means hit-call score of the fitted dose curve at least 0.9, where 1 is the maximum)
Summary of the method: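 Fluorescence from capillary electrophoresis of labelled RT-PCR reporter fragments gives the signal; DMSO sets baseline. Cells: HepG2 transiently carrying GAL4-UAS reporter units plus chimeric nuclear receptor-Gal4 proteins, exposed to chemicals for 24 h.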

[18] = biological target: human Retinoic Acid Receptor beta (RARb), RARB (gene 5915) (UniProt P10826); assay: ATG_RARb_TRANS: Attagene TRANS-FACTORIAL HepG2 Assay for human Retinoic Acid Receptor beta (AID 2283004; active means hit-call score of the fitted dose curve at least 0.9, where 1 is the maximum)
Summary of the method: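 Induction of reporter mRNA from a chimeric RARb-Gal4 construct was measured by RT-PCR, FAM labelling, HpaI digestion and capillary electrophoresis. Measurements followed 24 h compound treatment of transiently transfected human HepG2 liver cells, with DMSO as baseline.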

[19] = biological target: Cellular tumor antigen p53 (Homo sapiens) (UniProt P04637); assay: ATG_p53_CIS: Attagene CIS-FACTORIAL HepG2 Assay for human p53 Transcription Factor (AID 2282994); settings: HepG2 p53 cis-element reporter, Attagene mRNA; actives raise or lower the signal
Summary of the method: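 Multiplexed reporter mRNA assay in human HepG2 liver cells; cis-regulated units report endogenous factor activity. Values come from bidirectional curve fitting against DMSO negative control after 24 h treatment.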

[20] = biological target: Retinoic acid receptor alpha (Homo sapiens) (UniProt P10276); assay: ATG_RARa_TRANS: Attagene TRANS-FACTORIAL HepG2 Assay for human Retinoic Acid Receptor alpha (RARa) (AID 2283005; active means hit-call score of the fitted dose curve at least 0.9, where 1 is the maximum)
Summary of the method: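 HepG2 transiently transfected with multiplex GAL4-UAS reporter units including a human RARa–GAL4 chimera; 24 h compound exposure. Reporter mRNA quantified by RT-PCR, 6-FAM labeling and capillary electrophoresis; gain of signal versus DMSO.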

Measured: AC50

Sequence of human Peroxisome Proliferator-activated Receptor alpha (PPARa), PPARA (gene 5465) (Q07869 whole entry, looked up, the tested form may be a part): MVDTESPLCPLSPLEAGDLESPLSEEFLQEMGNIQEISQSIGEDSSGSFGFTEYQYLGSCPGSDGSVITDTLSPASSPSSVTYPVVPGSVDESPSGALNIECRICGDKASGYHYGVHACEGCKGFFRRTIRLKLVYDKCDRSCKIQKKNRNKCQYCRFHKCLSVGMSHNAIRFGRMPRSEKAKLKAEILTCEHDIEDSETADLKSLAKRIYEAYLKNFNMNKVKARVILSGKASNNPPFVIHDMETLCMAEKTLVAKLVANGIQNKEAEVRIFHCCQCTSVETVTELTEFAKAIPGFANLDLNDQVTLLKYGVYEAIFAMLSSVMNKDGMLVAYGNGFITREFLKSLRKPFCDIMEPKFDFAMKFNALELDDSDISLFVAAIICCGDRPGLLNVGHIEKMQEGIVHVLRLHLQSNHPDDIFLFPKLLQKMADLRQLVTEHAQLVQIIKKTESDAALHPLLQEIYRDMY
Sequence of Nuclear receptor subfamily 1 group I member 2 (Homo sapiens) (O75469 whole entry, looked up, the tested form may be a part): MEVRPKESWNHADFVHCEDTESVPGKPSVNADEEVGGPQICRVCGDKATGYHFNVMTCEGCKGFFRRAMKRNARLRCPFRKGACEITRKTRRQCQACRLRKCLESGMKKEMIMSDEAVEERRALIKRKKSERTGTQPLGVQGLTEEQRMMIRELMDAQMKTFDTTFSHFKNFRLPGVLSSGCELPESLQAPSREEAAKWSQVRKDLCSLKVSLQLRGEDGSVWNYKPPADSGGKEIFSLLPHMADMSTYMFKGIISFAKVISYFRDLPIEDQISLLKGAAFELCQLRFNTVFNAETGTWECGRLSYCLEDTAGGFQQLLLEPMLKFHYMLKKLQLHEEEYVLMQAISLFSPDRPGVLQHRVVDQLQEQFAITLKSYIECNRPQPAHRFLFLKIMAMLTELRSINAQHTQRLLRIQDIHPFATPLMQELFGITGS
Sequence of Myc proto-oncogene protein (Homo sapiens) (P01106 whole entry, looked up, the tested form may be a part): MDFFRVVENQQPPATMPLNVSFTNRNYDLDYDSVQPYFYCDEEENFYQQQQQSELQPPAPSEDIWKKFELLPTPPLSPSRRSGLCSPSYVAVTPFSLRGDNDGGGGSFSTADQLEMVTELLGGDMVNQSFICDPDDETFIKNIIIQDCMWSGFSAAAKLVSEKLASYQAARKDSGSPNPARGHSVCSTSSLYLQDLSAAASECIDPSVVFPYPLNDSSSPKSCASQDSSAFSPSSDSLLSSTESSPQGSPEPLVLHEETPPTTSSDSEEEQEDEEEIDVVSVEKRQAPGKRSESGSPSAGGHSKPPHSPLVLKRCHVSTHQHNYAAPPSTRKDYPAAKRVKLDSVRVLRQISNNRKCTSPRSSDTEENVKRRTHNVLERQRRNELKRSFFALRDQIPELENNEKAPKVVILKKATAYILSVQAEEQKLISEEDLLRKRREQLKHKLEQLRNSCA
Sequence of human Retinoic Acid Receptor beta (RARb), RARB (gene 5915) (P10826 whole entry, looked up, the tested form may be a part): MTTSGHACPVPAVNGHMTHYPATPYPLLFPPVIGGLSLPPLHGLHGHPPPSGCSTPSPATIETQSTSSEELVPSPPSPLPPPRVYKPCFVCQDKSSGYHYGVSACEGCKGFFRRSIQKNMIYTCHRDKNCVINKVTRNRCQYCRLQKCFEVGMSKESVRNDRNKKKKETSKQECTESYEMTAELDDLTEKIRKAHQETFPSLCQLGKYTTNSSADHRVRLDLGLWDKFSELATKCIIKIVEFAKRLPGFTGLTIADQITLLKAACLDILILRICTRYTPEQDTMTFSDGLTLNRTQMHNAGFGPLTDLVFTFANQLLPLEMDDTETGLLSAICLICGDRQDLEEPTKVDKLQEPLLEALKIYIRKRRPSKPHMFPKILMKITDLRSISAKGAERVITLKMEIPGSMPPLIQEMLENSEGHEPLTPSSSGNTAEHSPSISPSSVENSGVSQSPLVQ
Sequence of human Peroxisome Proliferator-activated Receptor delta (PPARd), PPARD (gene 5467) (Q03181 whole entry, looked up, the tested form may be a part): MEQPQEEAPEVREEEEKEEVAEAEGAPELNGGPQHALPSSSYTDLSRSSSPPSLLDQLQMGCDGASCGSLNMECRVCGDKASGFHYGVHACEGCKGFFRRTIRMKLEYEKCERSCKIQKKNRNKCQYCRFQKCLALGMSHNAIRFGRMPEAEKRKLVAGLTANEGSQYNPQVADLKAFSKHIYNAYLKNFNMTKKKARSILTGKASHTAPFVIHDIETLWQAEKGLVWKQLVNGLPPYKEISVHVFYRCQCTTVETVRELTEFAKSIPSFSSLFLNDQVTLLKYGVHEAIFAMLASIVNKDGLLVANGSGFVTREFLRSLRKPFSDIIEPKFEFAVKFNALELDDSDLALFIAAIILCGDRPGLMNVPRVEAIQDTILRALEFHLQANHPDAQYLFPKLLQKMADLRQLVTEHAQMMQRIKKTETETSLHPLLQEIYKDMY
Sequence of Peroxisome proliferator-activated receptor gamma (Homo sapiens) (P37231 whole entry, looked up, the tested form may be a part): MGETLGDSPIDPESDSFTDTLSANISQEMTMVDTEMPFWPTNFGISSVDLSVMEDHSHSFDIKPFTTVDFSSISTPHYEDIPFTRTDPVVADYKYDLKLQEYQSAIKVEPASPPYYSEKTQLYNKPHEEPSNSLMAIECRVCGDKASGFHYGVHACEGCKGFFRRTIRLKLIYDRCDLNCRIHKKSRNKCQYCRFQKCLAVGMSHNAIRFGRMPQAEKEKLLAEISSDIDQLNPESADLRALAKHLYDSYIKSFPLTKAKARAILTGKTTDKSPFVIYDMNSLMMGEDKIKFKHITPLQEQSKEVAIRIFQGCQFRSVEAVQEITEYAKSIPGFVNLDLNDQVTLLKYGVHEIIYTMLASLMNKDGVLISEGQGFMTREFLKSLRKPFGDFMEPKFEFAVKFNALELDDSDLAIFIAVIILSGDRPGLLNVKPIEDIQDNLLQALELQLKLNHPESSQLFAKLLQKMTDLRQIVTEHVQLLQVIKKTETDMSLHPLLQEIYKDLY
Sequence of Nuclear respiratory factor 1 (Homo sapiens) (Q16656 whole entry, looked up): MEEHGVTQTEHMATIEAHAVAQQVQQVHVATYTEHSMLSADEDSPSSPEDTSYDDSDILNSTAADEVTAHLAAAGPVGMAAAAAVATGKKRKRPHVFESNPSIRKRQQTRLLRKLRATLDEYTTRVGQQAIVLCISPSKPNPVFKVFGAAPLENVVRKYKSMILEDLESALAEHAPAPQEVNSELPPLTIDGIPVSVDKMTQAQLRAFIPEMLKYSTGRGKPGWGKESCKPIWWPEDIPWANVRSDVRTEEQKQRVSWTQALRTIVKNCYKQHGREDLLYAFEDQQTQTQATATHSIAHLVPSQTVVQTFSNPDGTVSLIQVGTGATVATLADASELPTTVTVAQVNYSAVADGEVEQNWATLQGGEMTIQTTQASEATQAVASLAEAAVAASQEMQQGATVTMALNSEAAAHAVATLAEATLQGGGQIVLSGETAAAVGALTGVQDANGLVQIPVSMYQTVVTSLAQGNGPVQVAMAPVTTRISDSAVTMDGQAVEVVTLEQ
Sequence of Cellular tumor antigen p53 (Homo sapiens) (P04637 whole entry, looked up): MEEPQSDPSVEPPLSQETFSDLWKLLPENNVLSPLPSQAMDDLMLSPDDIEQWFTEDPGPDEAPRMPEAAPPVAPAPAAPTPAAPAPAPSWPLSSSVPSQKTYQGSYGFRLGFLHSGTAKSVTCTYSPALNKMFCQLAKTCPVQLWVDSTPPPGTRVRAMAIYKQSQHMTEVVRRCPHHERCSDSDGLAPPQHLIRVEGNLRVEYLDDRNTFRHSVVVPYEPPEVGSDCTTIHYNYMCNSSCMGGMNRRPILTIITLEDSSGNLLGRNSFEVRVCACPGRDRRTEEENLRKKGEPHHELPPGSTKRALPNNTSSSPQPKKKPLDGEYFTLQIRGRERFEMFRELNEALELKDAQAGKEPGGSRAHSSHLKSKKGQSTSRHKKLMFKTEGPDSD
Sequence of Retinoic acid receptor alpha (Homo sapiens) (P10276 whole entry, looked up, the tested form may be a part): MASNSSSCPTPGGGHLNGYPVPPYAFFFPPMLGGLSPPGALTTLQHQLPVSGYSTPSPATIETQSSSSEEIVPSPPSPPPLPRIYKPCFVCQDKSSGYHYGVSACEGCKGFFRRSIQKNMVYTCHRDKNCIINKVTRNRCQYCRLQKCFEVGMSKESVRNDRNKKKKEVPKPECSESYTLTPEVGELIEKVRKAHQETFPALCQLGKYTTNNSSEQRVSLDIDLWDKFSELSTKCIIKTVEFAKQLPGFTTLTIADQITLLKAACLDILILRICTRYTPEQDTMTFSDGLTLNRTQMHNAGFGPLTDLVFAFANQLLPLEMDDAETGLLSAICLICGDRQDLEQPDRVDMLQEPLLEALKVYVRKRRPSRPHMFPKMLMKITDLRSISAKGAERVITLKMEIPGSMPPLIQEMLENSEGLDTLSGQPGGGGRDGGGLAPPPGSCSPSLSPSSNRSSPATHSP
Sequence of human Retinoic Acid Receptor gamma (RARg), RARG (gene 5916) (P13631 whole entry, looked up, the tested form may be a part): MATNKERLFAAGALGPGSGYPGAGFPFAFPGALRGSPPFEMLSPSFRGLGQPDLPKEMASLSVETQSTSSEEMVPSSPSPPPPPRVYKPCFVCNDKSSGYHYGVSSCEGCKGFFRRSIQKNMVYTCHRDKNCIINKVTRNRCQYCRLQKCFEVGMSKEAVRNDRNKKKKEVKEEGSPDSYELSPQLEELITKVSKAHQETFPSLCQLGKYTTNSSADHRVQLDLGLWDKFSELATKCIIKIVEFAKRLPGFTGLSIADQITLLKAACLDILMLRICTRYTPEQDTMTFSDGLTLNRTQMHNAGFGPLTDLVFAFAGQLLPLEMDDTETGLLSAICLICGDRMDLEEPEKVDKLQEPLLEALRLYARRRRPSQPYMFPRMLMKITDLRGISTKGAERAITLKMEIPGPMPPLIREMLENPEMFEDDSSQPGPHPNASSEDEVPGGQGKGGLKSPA

O=C(O)C(F)(F)C(F)(F)C(F)(F)C(F)(F)F
not listed: [15] | [16] | [17] | [18] | [19] | [20]
inactive: all other assays above

C=CC(=O)OCC(F)(F)C(F)(F)C(F)(F)C(F)(F)COC(=O)C=C
inactive: [1] | [9] | [17] | [18] | [13]
active: [2] 50 µM | [3] 65.2 µM | [4] 38.4 µM | [5] 12.8 µM | [6] 21.5 µM | [15] 24.9 µM and 35.5 µM | [7] 22.9 µM and 28.2 µM | [16] 26.7 µM and 21.6 µM | [8] 20 µM and 18 µM | [10] 47.1 µM and 48.3 µM | [11] 9.61 µM and 8.46 µM | [12] 37.8 µM

FC(F)(F)C(F)(F)C(F)(F)C(F)(F)C(F)(F)C(F)(F)C(F)(F)I
not listed: [6] | [11] | [13] | [14] | [15] | [20]
inactive: all other assays above

CC(C)(C)c1ccc(OC2CCCCC2O)cc1 (stereo unspecified)
active: [5] 20.5 µM | [12] 28.4 µM | [13] 2.96 µM
inactive: [1] | [2] | [3] | [4] | [6] | [17] | [18] | [20]
